Assay results reported in PubChem BioAssay (Tox21).
Records with an inconclusive call do not appear. The source made the active and inactive calls. The call rests on the fitted dose curve.

Each molecule was assayed against Progesterone receptor (Homo sapiens) (UniProt P06401) (assay: qHTS assay to identify small molecule agonists of the progesterone receptor (PR) signaling pathway (AID 1346784; further: nearly all actives have a fitted effect of over 30% in size)). Details: PR-UAS-bla HEK293T, beta-lactamase FRET ratio, 16 h; series mostly up to 92.4 µM.
Sequence of Progesterone receptor (Homo sapiens) (P06401 whole entry, looked up): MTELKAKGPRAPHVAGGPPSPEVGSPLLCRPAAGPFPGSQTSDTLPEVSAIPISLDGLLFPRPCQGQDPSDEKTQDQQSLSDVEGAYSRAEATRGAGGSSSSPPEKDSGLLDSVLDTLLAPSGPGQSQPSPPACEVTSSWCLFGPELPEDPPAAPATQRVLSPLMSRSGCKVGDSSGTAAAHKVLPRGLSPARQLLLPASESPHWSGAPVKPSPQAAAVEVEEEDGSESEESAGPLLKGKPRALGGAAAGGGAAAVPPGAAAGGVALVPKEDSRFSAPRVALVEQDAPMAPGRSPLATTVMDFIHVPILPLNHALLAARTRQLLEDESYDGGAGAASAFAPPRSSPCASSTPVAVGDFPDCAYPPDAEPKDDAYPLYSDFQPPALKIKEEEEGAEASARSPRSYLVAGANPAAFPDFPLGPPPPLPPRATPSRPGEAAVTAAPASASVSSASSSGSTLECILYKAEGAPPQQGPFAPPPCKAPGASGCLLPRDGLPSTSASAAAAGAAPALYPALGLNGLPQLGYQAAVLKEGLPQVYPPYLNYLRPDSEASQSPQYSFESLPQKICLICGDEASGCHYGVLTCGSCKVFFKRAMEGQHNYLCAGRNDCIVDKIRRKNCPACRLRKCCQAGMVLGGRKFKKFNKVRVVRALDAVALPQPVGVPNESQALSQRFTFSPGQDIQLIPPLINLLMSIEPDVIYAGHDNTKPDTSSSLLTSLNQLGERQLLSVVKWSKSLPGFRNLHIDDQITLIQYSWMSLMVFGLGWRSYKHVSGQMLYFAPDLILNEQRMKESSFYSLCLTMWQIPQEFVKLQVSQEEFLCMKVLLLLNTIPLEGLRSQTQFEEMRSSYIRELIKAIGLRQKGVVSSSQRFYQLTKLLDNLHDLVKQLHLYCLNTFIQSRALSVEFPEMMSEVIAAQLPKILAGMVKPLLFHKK
Text: U.S. Tox21 Program National Center for Advancing Translational Sciences [NCATS] NIH Chemical Genomics Center [NCGC] U.S. Environmental Protection Agency [EPA] National Institutes of Environmental Health Sciences [NIEHS] National Toxicology Program [NTP] U.S. Food and Drug Administration [FDA] […] Endocrine disrupting chemicals (EDCs) and their interactions with steroid hormone receptors like PR causes disruption of normal endocrine function. To identify the compounds that activate PR signaling, a PR-UAS-bla GripTite cell line i.e. PR-UAS-bla HEK 293T (Invitrogen, Carlsbad, CA, USA) containing a beta-lactamase reporter gene under the control of an Upstream Activator Sequence (UAS) was used to screen Tox21 10K compound library.
Tox21 Assay Protocol Summary: PR-UAS-bla HEK 293T cells were dispensed at 3,000 cells/5 uL of assay medium containing 2% charcoal stripped FBS per well into black wall/clear-bottom 1536-well plates using a Multidrop Combi (ThermoFisher Scientific, Waltham, MA) dispenser. After the assay plates were incubated at a 37C and 5% CO2 for 6hr, 23 nL of compounds dissolved in DMSO, positive controls or DMSO only was transferred to the assay plate by a Pintool station (Kalypsys, San Diego, CA). The plates were incubated at 37C and 5% CO2 for 16hr. Then 1 uL of LiveBLAzer B/G FRET substrate was added using a BioRAPTR FRD (Flying Reagent Dispenser, Aurora Discovery, San Diego, CA). After the plates were incubated at room temperature for 2 hours, fluorescence intensity was measured by an Envision plate reader (PerkinElmer, Shelton, CT).
With `CN1C(=O)CN=C(c2ccccc2)c2cc(Cl)ccc21` the outcome was “inactive”. `NCCc1ccc(O)cc1` was tested, and the outcome was “inactive”. In the case of `CCNc1nc(NC(C)(C)C)nc(SC)n1`, the outcome was “inactive”. For `CN(N=O)c1ccccc1`, the outcome was “inactive”. For `Cc1[nH]c(=O)n(C(C)(C)C)c(=O)c1Cl`, the outcome was “inactive”. With `CCCCN(CC)C(=O)SCCC` the outcome was “inactive”. With `CC(C)(Cl)Cl` the outcome was “inactive”. In the case of `CC(C)N1C(=O)c2ccccc2NS1(=O)=O`, the outcome was “inactive”. `CC(C)OC(=O)Nc1cccc(Cl)c1` was tested, and the outcome was “inactive”. For `Nc1ccc(Cc2ccc(N)cc2)cc1`, the outcome was “inactive”. `CC1OC(C)OC(C)O1` (stereo not given) was tested, and the outcome was “inactive”. `Nc1ccccc1C(=O)O` was tested, and the outcome was “inactive”. `O=S(=O)(c1ccc(Cl)cc1)c1cc(Cl)c(Cl)cc1Cl` was tested, and the outcome was “inactive”. `O=c1ccc(=O)[nH][nH]1` was tested, and the outcome was “inactive”. In the case of `O=NN1CCCC1`, the outcome was “inactive”. In the case of `Clc1cccc(Cl)c1Cl`, the outcome was “inactive”. With `CC(C)NC(=O)N1CC(=O)N(c2cc(Cl)cc(Cl)c2)C1=O` the outcome was “inactive”. In the case of `Cc1cccc([N+](=O)[O-])c1`, the outcome was “inactive”. With `CCN(CC)c1ccccc1` the outcome was “inactive”. In the case of `COC(=O)NC(=S)Nc1ccccc1NC(=S)NC(=O)OC`, the outcome was “inactive”. In the case of `CCC(C)(CC)c1cc(NC(=O)c2c(OC)cccc2OC)on1`, the outcome was “inactive”. With `O=C(NC(=O)c1c(F)cccc1F)Nc1cc(Cl)c(OC(F)(F)C(F)C(F)(F)F)cc1Cl` (stereo not given) the outcome was “inactive”. With `Cc1ccccc1O` the outcome was “inactive”. For `CC(C)OC(=O)Nc1ccccc1`, the outcome was “inactive”. For `CCN(CC)CCO`, the outcome was “inactive”. `CCCCOC(=O)c1ccccc1C(=O)OCCCC` was tested, and the outcome was “inactive”. With `Nc1c(Cl)c(Cl)nc(C(=O)O)c1Cl` the outcome was “inactive”. `CCCN(CCC)c1c([N+](=O)[O-])cc(C(F)(F)F)cc1[N+](=O)[O-]` was tested, and the outcome was “inactive”. `c1ccc(OP(Oc2ccccc2)Oc2ccccc2)cc1` was tested, and the outcome was “inactive”. In the case of `CC(Oc1ccc(Cl)cc1Cl)C(=O)O` (stereo not given), the outcome was “inactive”. With `Clc1ccccc1Cl` the outcome was “inactive”. With `COC(=O)c1ccccc1N` the outcome was “inactive”. For `CN(C)CCO`, the outcome was “inactive”. With `CCCN(CCC)N=O` the outcome was “inactive”. `c1cc2c3c(cccc3c1)CC2` was tested, and the outcome was “inactive”. With `O=Cc1cccc(Oc2ccccc2)c1` the outcome was “inactive”. In the case of `ClCc1cccnc1`, the outcome was “inactive”. In the case of `Nc1ccc(Oc2ccc(N)cc2)cc1`, the outcome was “inactive”. With `CCOC(=O)c1ccccc1C(=O)OCC` the outcome was “inactive”. `CCOP(=S)(OCC)Oc1cnc2ccccc2n1` was tested, and the outcome was “inactive”.
